# Assay results published in ChEMBL document CHEMBL4513216, “Probing the Open Global Health Chemical Diversity Library for Multistage-Active Starting Points for Next-Generation Antimalarials” (ACS Infect Dis, 2020).
# Screen size: about 65,000 compounds; about 2,100 (3.2%) showed an effect of 50% or more. The median lay at about -52%. For the sample, strong results were picked, then their nearest neighbours and some compounds at random.
# Test system: Plasmodium falciparum
# Test: Screen against P. falciparum Asexual Blood Stage (ABS), at 5uM
# Type: functional, Dd2
# Details: tested at 5 uM
row,Compound,INHIBITION
1,CN1CC[C@H](N(Cc2ccccc2)Cc2ccccc2)C[C@H](O)C1,72.1%
2,CC(C)OCCN(C)CC(c1cccs1)N1CCOCC1 (stereo not given),79.9%
3,Cc1ncsc1CN1CC[C@H]2C[C@H](c3ccncn3)O[C@@H]2C1,-37.3%
4,CN(C)C(=O)[C@@H]1CC[C@@H]2[C@@H](CCN2Cc2ccccn2)O1,-97.6%
5,Cc1c(Cl)c(C(=O)N2CC(c3cccnc3)C2)nn1C,-53.6%
6,COc1cccc(Nc2nc(-c3ccncc3)nc3c2CNCC3)c1,82.2%
7,CN1CCN(Cc2cccnc2)Cc2cccnc21,-65.7%
8,Cc1cc(CN2CC[C@H]3OCC[C@@]3(C(=O)N3CCOCC3)C2)no1,-53.6%
9,COCCNC(=O)[C@@]12CCO[C@@H]1CCN(Cc1cc(C)on1)C2,-32%
10,Cc1nc(-c2cc(Cl)cc3c2OC(CN)C3)c[nH]1 (stereo not given),94.4%
11,c1coc(CNc2ncc3c(n2)C2(CCNC2)COC3)c1 (stereo not given),-66%
12,CCOC(=O)N1CC2(CCNCC2)c2cc(Cl)ccc21,78%
13,CC[C@H](C)[C@@H](CO)NC(C)Cc1ccc(Cl)cc1 (stereo not given in full),18.9%
14,COCCNC(=O)[C@H]1CN2CCC1C[C@@H]2Cn1cc(C(C)(C)C)nn1 (stereo not given in full),-65.8%
15,c1cnc(NC[C@@H]2CCC[C@@H]3CN(Cc4cccnc4)C[C@@H]32)nc1,42.2%
16,NC(=O)CN1CCC(Nc2ccnc3ccc(Cl)cc23)CC1,94.4%
17,CC(C)(C)c1cn2c(n1)C(CNCc1ccccn1)CCC2 (stereo not given),92.9%
18,COc1ccc(CC(=O)N2CCN(Cc3ccco3)C[C@H]2C)cc1OC,-28.9%
19,Cc1ccc(CN2CCC3(CC2)C(=O)N(C)c2ccccc23)s1,3.77%
20,CNC(=O)c1ccc2c(c1)C1(CCN(CCOC)CC1)C(=O)N2,-12.8%
21,Cc1cc(CNC2(c3ccccc3)CCCCC2)no1,44.9%
22,CCC1CN(C(=O)c2ccc(Cl)cc2O)CCN1C(C)C (stereo not given),73.3%
23,CCCN1CCC(NC(=O)c2ccc(F)cc2I)CC1,71.1%
24,COCCn1cncc1Cn1ncc2ccccc2c1=O,-74.4%
25,c1cc(CN2CC[C@@H]3CN(c4cncnc4)C[C@@H]3C2)ccn1,-49.4%
26,Cn1cc(CN2C[C@@H]3CCC[C@@H](OCc4cccnc4)[C@@H]3C2)cn1,-74.7%
27,CCN1C[C@@H]2CN(Cc3cccs3)C[C@@H]2C1=O,37.6%

row,Compound,INHIBITION
1,c1[nH]c(CC2CCCC2)nc1CN1CCCC2(CCOC2)C1 (stereo not given),82.2%
2,Cc1cccc(CN2C[C@@H]3OCCN(C)[C@@H]3C2)n1,-14.4%
3,Cc1cc(C)cc(CN2C[C@H]3COC[C@H](N4CCN(C)CC4)[C@H]3C2)c1,94.1%
4,CCS(=O)(=O)N1CCOC2(CCCN(Cc3ccccn3)C2)C1 (stereo not given),-69.2%
5,O=C(Nc1cccnc1)[C@H]1COC[C@H]2CN(C3CCCC3)C[C@H]21,12.5%
6,CN1CCN2C(=O)N(C3CCCCC3)C[C@H]2C1,-52.1%
7,Cc1noc(C)c1CN1CCOCC12CCN(c1nccs1)CC2,-91.6%
8,CS(=O)(=O)N1C[C@@H]2CC[C@H]1CN(Cc1ccncc1)C2,-82.5%
9,O=C1C[C@@H]2CC[C@H](CN1)N2C1CCSCC1,-19.5%
10,N#Cc1ccc(OC[C@]23COC[C@H]2CN(Cc2nccs2)C3)nc1,-22.3%
11,Cn1nc(-c2ccccc2)cc1[C@H]1CN2CC[C@H]1C[C@@H]2CNS(C)(=O)=O,15%
12,Cn1ncc2c(NC3CCSC3)nc(-c3ccncc3)nc21 (stereo not given),83.1%
13,CCS(=O)(=O)N1CC[C@H](OC)[C@H]2CN(Cc3ccncc3)C[C@H]21,-64.4%
14,CN1CCN(S(=O)(=O)c2ccc(Cl)c(Cl)c2)c2cnccc21,89.6%
15,O=C(c1ccccc1)N1CCOC2CNCC[C@H]21 (stereo not given in full),-28.1%
16,CCCS(=O)(=O)N1CCOC2(CCCN(Cc3ccccn3)C2)C1 (stereo not given),-21.2%
17,CCOc1cccc(C(C)NCc2ccc(OC)c(OC)c2OC)c1 (stereo not given),77.6%
18,Cc1nc(CN2CCN(C(=O)Cc3cccc(Cl)c3)CC2)no1,-18.4%
19,CC(C)CN1CCCC2(CCN(c3ccc(C#N)cn3)C2)C1 (stereo not given),9.73%
20,CC(C)N1[C@H](Cn2cncn2)C[C@@H]2CN(c3ncccn3)CC[C@@H]21,-58.2%
21,Cc1cccc(C)c1Nc1noc2c1CN(C(=O)c1ccnn1C)CC2,81.7%
22,c1cncc(-c2ccc3c(c2)C2(CCNCC2)CC3)c1,71.1%
23,CCS(=O)(=O)N1CCc2c(CN3CCOCC3)cncc2C1,-10.2%
24,CN1CCn2c(-c3cccc(F)c3)cnc2C12CCN(CC1CC1)CC2,76.5%
25,Cc1cnn(CC(C)NCc2cc(C#N)ccc2F)c1 (stereo not given),-49.9%
26,Cc1noc(C)c1CN1CCO[C@H]2CNC[C@H]21,-38.6%
27,CC(C)c1ccc(CN2C(=O)C3(CCNCC3)Nc3ccccc32)cc1,82%

row,Compound,INHIBITION
1,O=C(CN1CCCC(c2ccn[nH]2)C1)Nc1nc2c(s1)CCCC2 (stereo not given),86.1%
2,COC(=O)c1ccc(C2SCC(=O)Nc3c2cnn3C2CCCC2)cc1 (stereo not given),-86.9%
3,Cc1ccc2c(CC(=O)N(C)CCN(C)C)c(C)[nH]c2c1C,-86.5%
4,O=C(c1[nH]c2ccc(Cl)cc2c1Cl)N1CCC2(CC1)OCCO2,-37.1%
5,Cc1ccc(CN2CC[C@@H]3[C@H]2CCC(=O)N3Cc2ccncc2)s1,-6.15%
6,CCc1ccc(CNCC2CCN(CCO)CC2)cc1,84.2%
7,Cc1cccc(CN2CC[C@H]3OCC[C@@]3(C(=O)N3CCCO3)C2)n1,-77.9%
8,CN[C@@H](C)C(=O)N(Cc1cccc(C)c1)Cc1ccccc1OC,83.6%
9,O=C(Nc1cccnc1)[C@H]1CO[C@H]2CCNC[C@H]2C1,-181%
10,CC(C)NC(=O)[C@@H]1C[C@H]2NCC[C@H]2O1,-104%
11,COCCN1CCC(c2cncc(-c3cccc(Cl)c3)n2)CC1,71.1%
12,N#Cc1ccc(C(=O)NS(=O)(=O)c2ccc(C#N)c(Cl)c2)cc1,-1%
13,CC(Cn1cccn1)NCC(=O)N(C)Cc1ccsc1 (stereo not given),-27.7%
14,CC(C)c1cc(N2CCCC3(CCN(C)C3)C2)ncn1 (stereo not given),-28.1%
15,O=C(c1ccncc1)N1CCN2C[C@H](Oc3cccnc3)C[C@H]2C1,-77%
16,Cc1cccc(C)c1Nc1noc2c1CN(C(=O)c1c[nH]nc1C)CC2,93%
17,COCCO[C@@H]1C[C@H]2CN(C(=O)c3cccnc3)CCN2C1,-84.1%
18,CN1CC=C(c2noc(CCC(=O)N3CCOCC3)n2)CC1,-132%
19,NCC1Cc2cc(Cl)cc(-c3cncc(C(=O)N4CCCCC4)n3)c2O1 (stereo not given),76%
20,CC(C)N1CCCCC1c1nc(N(C)C)ncc1I (stereo not given),72%
21,COc1ccccc1CN1CCC(c2nn(CCN)c3nccnc23)C1 (stereo not given),75.5%
22,Fc1cnc(N2CCO[C@H]3CN(CC4CCOC4)C[C@H]32)nc1 (stereo not given in full),-57.2%
23,CN(C)CCNC(=O)[C@H]1C[C@H]2CN(c3ncccn3)C[C@H]2N1C,-64.2%
24,CN(C)[C@@H]1CN(Cc2cnn(C)c2)[C@@H]2COC[C@H]12,-104%
25,N#Cc1cccc(CN2CCn3cc(Cn4cccn4)nc3C2)c1,78.6%
26,COc1ccc(-c2c(C)nn3c(=N)c(C#N)n[nH]c23)cc1OC,87.8%
27,CCc1nc(-c2ccc(C(=O)N3CCC4(CC3)OCCO4)cc2)no1,-52.5%

row,Compound,INHIBITION
1,CC(C)CN1CCCC1c1cc[nH]n1 (stereo not given),91%
2,NC1(C(=O)NCC2CCCN(Cc3ccccc3F)C2)CCCC1 (stereo not given),85.6%
3,OC[C@@H]1[C@H]2CN(c3ccccn3)CCN2C[C@H]1c1ccccc1,41.3%
4,Cc1cccc(CN2C[C@@H]3CCCO[C@@H]3[C@H](NS(C)(=O)=O)C2)n1,-63.9%
5,Cc1nc(CN2CCOC3(CCCC3)C2)no1,-138%
6,CCOCc1nc2c(c(N3CCN4CCCC4C3)n1)CCNCC2 (stereo not given),-33.2%
7,CC(NCC1CCN(CCO)CC1)c1ccc(OC(F)(F)F)cc1 (stereo not given),93.8%
8,Cn1ncc2c1NC(=O)CSC2c1ccccc1Cl (stereo not given),-82.5%
9,Cc1[nH]c2c(F)cccc2c1CC(=O)N1CCN(C2CCSCC2)CC1,-8.93%
10,CC(C)C(CNCc1cccc2c1OCO2)N1CCOCC1 (stereo not given),76%
11,CCOC(C)c1noc(CN(C)C(=O)C2C(C)(C)C2(C)C)n1 (stereo not given),-124%
12,O=C(COc1ccccc1)N1C[C@@H](O)[C@H](N2CCCC2)C1,-15.5%
13,O=C(N1CCCC1)N1C[C@@H]2CC[C@H]1CN(Cc1ccncc1)C2,-121%
14,OC[C@@H]1CN2CCN(c3ccccn3)C[C@@H]2[C@H]1c1ccccc1,-7.96%
15,COC(=O)N1CCC(Nc2ccc(C#N)c(Cl)c2)C1 (stereo not given),22.4%
16,Cc1cccc(CN2CCN(C(=O)N(C)C)[C@@H]3CS(=O)(=O)C[C@@H]32)n1,-85.1%
17,CCN(CC)c1nc(Nc2cccc(C(C)O)c2)nc2ccccc12 (stereo not given),84.5%
18,CNC(=O)[C@@]12CCCN(c3ncccn3)[C@@H]1CN(C)C2,-69.8%
19,CCC(CC)CN1CCC2(CCCN(c3ncccn3)C2)C1 (stereo not given),62.6%
20,CN(Cc1cccc(O)c1)CC1CCCN(CCc2ccc(Cl)cc2)C1 (stereo not given),83.5%
21,Cc1nc(C)c(CC(=O)N2CCN(CC(C)C)CC2)c(=O)[nH]1,-137%
22,COc1cccc(CNC(CN2CCN(C)CC2)c2ccccc2)c1 (stereo not given),82%
23,CC(Cc1ccc(Cl)cc1)N(C)C(=O)NCCS(C)(=O)=O (stereo not given),-65.7%
24,CC(C)c1n[nH]c(C(=O)Nc2ccccn2)c1Br,84.6%
